Test results taken from PubChem BioAssay AID434927 (Sanford-Burnham Center for Chemical Genomics, 2010).
Activity calls are given as the source filed them.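 Rule for the calls: active = inhibition above about 23% in any of six single-dose repeats (limit read from the data); inactive = the rest.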

Molecular target: Intestinal-type alkaline phosphatase (Homo sapiens) (UniProt P09923)
Test: human IAP inhibitors, confirmation, biochemical, luminescence, single concentration, uHTS hits (AID 434927);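 note: plate controls were DMSO wells with enzyme for no effect and wells lacking enzyme for full effect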
Settings: purified human IAP, CDP-Star luminescence, 30 min; at 8.3 µM; active compounds read high

Intestinal-type alkaline phosphatase (Homo sapiens), sequence (P09923 whole entry, looked up): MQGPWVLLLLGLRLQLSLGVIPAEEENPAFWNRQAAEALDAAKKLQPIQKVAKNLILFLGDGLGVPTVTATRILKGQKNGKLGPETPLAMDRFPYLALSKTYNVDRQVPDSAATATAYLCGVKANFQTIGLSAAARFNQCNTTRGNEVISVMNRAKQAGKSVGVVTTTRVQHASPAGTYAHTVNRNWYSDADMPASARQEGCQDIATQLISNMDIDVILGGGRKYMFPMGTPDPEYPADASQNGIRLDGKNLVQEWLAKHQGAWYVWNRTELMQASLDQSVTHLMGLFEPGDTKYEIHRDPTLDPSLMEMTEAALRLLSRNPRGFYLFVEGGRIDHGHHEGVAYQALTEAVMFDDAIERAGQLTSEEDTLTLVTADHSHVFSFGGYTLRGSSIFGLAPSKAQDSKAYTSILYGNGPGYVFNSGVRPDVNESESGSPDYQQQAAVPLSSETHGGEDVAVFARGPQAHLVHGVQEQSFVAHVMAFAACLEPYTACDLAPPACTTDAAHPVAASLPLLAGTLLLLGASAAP

**Q.** `COC(=O)Cn1cc(/C=C2\C(=O)NC(=O)N(c3ccccc3)C2=O)c2ccccc21` was tested. Which inhibition did it give?
**A.** The inhibition was 33.9% (active).
